SMILES strings stand for the structures. About 970 (0.44%) of roughly 220,000 compounds were called active. The full list was thinned out, with actives kept by preference. A number with no mark means an inactive call. Cut-off read from the data, not from the text of the source: active = activation above about 27%; inactive = the rest.

This test deals with Neuropeptide Y receptor type 2 (Homo sapiens) (UniProt P49146). As to the kind of experiment: NPY-Y2 potentiators or agonists, primary screen, cell-based (AID 1359).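 Note: cells stimulated with NPY near EC25 plus isoproterenol at EC100; 0% = vehicle plus submaximal agonist and 100% = vehicle plus saturating agonist.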 Conditions: cells expressing NPY-Y2, potentiator/agonist read-out; at 3.6 µM; hits give high values.
Neuropeptide Y receptor type 2 (Homo sapiens), sequence (P49146 whole entry, looked up): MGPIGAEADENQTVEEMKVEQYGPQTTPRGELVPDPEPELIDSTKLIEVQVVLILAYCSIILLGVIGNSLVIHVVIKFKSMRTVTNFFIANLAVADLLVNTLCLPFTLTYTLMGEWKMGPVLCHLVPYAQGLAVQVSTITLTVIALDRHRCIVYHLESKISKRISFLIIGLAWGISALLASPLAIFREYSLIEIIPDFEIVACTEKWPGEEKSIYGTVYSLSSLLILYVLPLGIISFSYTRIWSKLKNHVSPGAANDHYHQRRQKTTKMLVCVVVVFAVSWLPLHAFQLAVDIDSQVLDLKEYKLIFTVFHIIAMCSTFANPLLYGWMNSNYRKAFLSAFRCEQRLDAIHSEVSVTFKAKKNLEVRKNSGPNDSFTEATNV
With `CC(C)(C)CC(C)(C)NCC(O)COCCOc1ccc(Br)cc1` (configuration not stated), the activation is -6.14%.

`OC(c1ccccc1)c1nccn1Cc1ccccc1` (configuration not stated): the activation is 3.61%.

For `CC(=O)C1C(c2cccc(Oc3ccccc3)c2)NC(=O)NC1(O)C(F)(F)F` (configuration not stated), the activation was 6.91%.

Turning to `Cc1cccc(OCC(O)CN2CCN(CCN3C(=O)c4cccc5cccc(c45)C3=O)CC2)c1C` (configuration not stated), the activation was 30.4%.

For the molecule `CC(=O)NCC(O)c1ccc([N+](=O)[O-])cc1` (configuration not stated), the activation is 7.64%.

In the case of `CCSc1nnc(NC(=O)c2ccc(C)cc2)s1`, the activation was 31.6% (active).

Take `Cc1ccc(S(=O)(=O)N(Cc2ccc(Cl)cc2)c2ccccc2C(=O)NCc2cccnc2)cc1`: the activation is -13.3%.

On to `O=C(NC(Nc1nc2ccc([N+](=O)[O-])cc2s1)(C(F)(F)F)C(F)(F)F)c1ccccc1`, for which the activation is 61.7% (active).

`CCCCOc1ccc(-c2ncc(C(=O)OCC)c(N)n2)cc1`: the activation is -4.83%.

In the case of `Cc1cc(C)c(NC(=O)c2oc3ccccc3c2COc2ccccc2)c(C)c1`, the activation was -12.9%.

`COc1ccc(C(C[N+](=O)[O-])n2nc(C)cc2C)cc1` (configuration not stated): the activation was 12.3%.

Turning to `CCOc1ccc(C(=O)NC2CCN(CC(=O)NCc3cccs3)CC2)cc1`, the activation is 13.5%.

As for `CCS(=O)(=O)N1CCCC(C(=O)NCc2ccc(C)cc2)C1` (configuration not stated), the activation is 13%.

With `COc1ccc2[nH]c(=S)cc(C)c2c1`, the activation was -28%.

In the case of `Cc1ccc(S(=O)(=O)N2CCN(C(=O)COC(=O)c3c(C)noc3C)CC2)c(C)c1`, the activation is -1.02%.

Take `COc1cc(NC(=O)c2cccnc2SC)cc(OC)c1`: the activation is 6.08%.

On to `Cc1ccccc1OCC(O)CN1CCN(c2ccccn2)CC1` (configuration not stated), for which the activation is 17.9%.

On to `COc1ccc(CN2CCN(Cc3cn(C)nc3-c3ccccc3)CC2CCO)c(C)c1C` (configuration not stated), for which the activation is -18%.

As to `C#CCOCCOCCOCCNc1nc(N2CCN(C(=O)[C@H](CCCCN)n3cc([C@@H](N)C(C)CC)nn3)CC2)nc(N2CCN(C(=O)[C@H](Cc3ccc(O)cc3)n3cc([C@@H](N)C(C)CC)nn3)CC2)n1` (some centres not stated), the activation is 104% (active).

Take `O=c1c2c3c(sc2n(CCN2CCCC2)c(=O)n1Cc1ccccc1)CCCCC3`: the activation is -17.9%.

For the molecule `Oc1c(Cl)cc(Cl)c(Cl)c1Cc1c(O)c(Cl)cc(Cl)c1Cl`, the activation is 56.1% (active).

Take `COCC1CCCN(Cc2nc(-c3ccc4c(c3)OCO4)no2)C1` (configuration not stated): the activation is -10.6%.

On to `O=C(N1CCCCC1)N1CCN(C(=O)N2CCCCC2)CC1`, for which the activation was -11.1%.

For `COc1ccc(C)cc1NC(=O)Nc1ccccc1SC`, the activation is -22.3%.

Turning to `Cc1ccc(NC(=O)CC(=O)Nc2ccc(C)cc2)cc1`, the activation is -4.26%.

Regarding `COc1ccc(C2c3c(C)nn(-c4ccccc4)c3NC(=O)N2c2ccccc2)cc1` (configuration not stated), the activation is 11.1%.

Consider `O=C(Cn1nnc(N2CCCCC2)n1)c1ccc(Cl)c(Cl)c1`, for which the activation was 19%.

The record behind these values is PubChem BioAssay AID1359 (The Scripps Research Institute Molecular Screening Center, 2008).
